biological target: GPRC5C; experiment: pooled miR-30 sensor sort-seq; sequence = guide strand; settings: shRNA
Further: reference of the scale not given here.

Sequence | sensor-assay potency score (higher = more potent)
ATGATGGTGAGCACAAACGTGG | -1.32
TGATGTCGTAAGCTCCTTCGGA | -0.537
TCGTAAGCTCCTTCGGACGGAA | -0.916
TAGTACAGGGGGTTGAGGCCTT | 0.25
TTCGGACGGAACTTTGTGCATC | -0.913
TTCTTGCCGTCTTTCGGCGGTG | -1.04
AAGACCTGAGAGTTCTTGCCGT | 0.1
TCCTTCGGACGGAACTTTGTGC | -0.974
TTGGTGTCCTGCACAAAGGGGA | -0.48
TCACAGAGGAGCAAGATCCAGG | -0.72
ATGGTGAGCACAAACGTGGTGA | -0.43
TGAGGTTGCAGGAATCTCCAGA | 0.399

Source: the OligoGym collection
